Experimental data reported in PubChem BioAssay (NCI).
Compounds without any hit were thinned out: in the full panel of roughly 79,000, 15% have a hit. Active and inactive are the calls of the source. Cut-off read from the data, not from the text of the source: active = growth inhibition above about 70%; inactive = the rest.

How the values were obtained:
[1] = NCI Yeast Anticancer Drug Screen. Data for the rad52 strain (AID 147);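 note: 0% = growth of vehicle-treated control cultures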; conditions: S. cerevisiae rad52 mutant growth inhibition, active compounds read high
Outline: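 Vehicle-treated cultures served as the reference for growth inhibition of compound-exposed yeast bearing a DNA repair mutation.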

[2] = NCI Yeast Anticancer Drug Screen. Data for the wt1 strain (AID 149);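 note: 0% = growth of vehicle-treated wt1 cultures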; conditions: S. cerevisiae wt1 strain (SPY 50644) growth inhibition, active compounds read high
Outline: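 Vehicle-normalised growth inhibition; strain wt1; compound exposure.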

[3] = NCI Yeast Anticancer Drug Screen. Data for the rad50EPP+ strain (AID 151);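 note: 0% = growth of vehicle-treated control cultures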; conditions: S. cerevisiae rad50 mutant strain, active compounds read high
Outline: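 In this screen, rad50EPP+ yeast were exposed to compounds. Growth inhibition was scored against vehicle-treated controls.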

[4] = NCI Yeast Anticancer Drug Screen. Data for the mgt1 strain (AID 153); conditions: S. cerevisiae mgt1 mutant growth inhibition, active compounds read high
Outline: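 mgt1 strain exposed; growth vs vehicle control recorded as inhibition.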

[5] = NCI Yeast Anticancer Drug Screen. Data for the rad50 strain (AID 155);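 note: 0% = growth of vehicle-only cultures of the same strain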; conditions: S. cerevisiae rad50 strain growth inhibition, active compounds read high
Outline: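 A DNA repair-deficient yeast mutant serves as the test organism; compound-induced growth inhibition is calculated against vehicle-treated cells.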

[6] = NCI Yeast Anticancer Drug Screen. Data for the rad14 strain (AID 159);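 note: 0% = growth of vehicle-treated control cultures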; conditions: S. cerevisiae rad14 strain growth inhibition, active compounds read high
Outline: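 Vehicle-treated cultures served as the baseline for growth inhibition of a DNA repair-mutant yeast strain exposed to each compound.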

[7] = NCI Yeast Anticancer Drug Screen. Data for the CLN2oe strain (AID 163);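 note: 0% = growth of vehicle-only control cultures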; conditions: S. cerevisiae CLN2oe strain, active compounds read high
Outline: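 Inhibition relative to vehicle-treated yeast is reported. Cells: strain with genetic alteration in cell-cycle control, grown with compound.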

[8] = NCI Yeast Anticancer Drug Screen. Data for the cln2 rad14 strain (AID 165);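 note: 0% = growth equal to vehicle treated cultures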; conditions: S. cerevisiae cln2 rad14 strain, active compounds read high
Outline: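 Each compound was tested on cln2 rad14 yeast. Inhibition of growth was calculated against vehicle-exposed controls.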

[9] = NCI Yeast Anticancer Drug Screen. Data for the bub3 strain (AID 167); conditions: S. cerevisiae bub3 mutant strain, active compounds read high
Outline: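 Inhibition values come from growth of compound-treated mutant yeast normalised to vehicle-treated controls.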

[10] = NCI Yeast Anticancer Drug Screen. Data for the wt2 strain (AID 169);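 note: 0% = growth of vehicle-treated yeast cultures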; conditions: S. cerevisiae wt2 strain growth inhibition, active compounds read high
Outline: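 Inhibition of yeast growth was determined after compound treatment, normalised to controls receiving only vehicle.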

[11] = NCI Yeast Anticancer Drug Screen. Data for the mlh1 strain (AID 171);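 note: 0% = growth of vehicle-treated control cultures of the same strain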; conditions: S. cerevisiae mlh1 strain growth inhibition, active compounds read high
Outline: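 Vehicle-normalised growth inhibition of a repair- or checkpoint-altered yeast strain following compound treatment.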

[12] = NCI Yeast Anticancer Drug Screen. Data for the sgs1 strain (AID 173);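 note: 0% = growth of vehicle-only control cultures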; conditions: S. cerevisiae sgs1 mutant, active compounds read high
Outline: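 Screen format: yeast with repair or checkpoint alterations, compound exposure, growth read relative to vehicle.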

[13] = NCI Yeast Anticancer Drug Screen. Data for the mlh1 rad18 strain (AID 175); conditions: S. cerevisiae mlh1 rad18 strain growth inhibition, active compounds read high
Outline: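 Vehicle-treated cultures served as the reference for growth inhibition in a yeast strain carrying DNA damage repair alterations exposed to each compound.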

[14] = NCI Yeast Anticancer Drug Screen. Data for the rad18 strain (AID 177); conditions: S. cerevisiae rad18 mutant growth inhibition, active compounds read high
Outline: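 Test articles were incubated with altered yeast defective in DNA damage repair. Results are given as inhibition of growth versus vehicle.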

[15] = NCI Yeast Anticancer Drug Screen. Data for the mec2-1 strain (AID 157); conditions: S. cerevisiae mec2-1 strain, active compounds read high
Outline: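 Vehicle-treated cultures served as reference for growth inhibition of compound-exposed mec2-1 yeast.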

[16] = NCI Yeast Anticancer Drug Screen. Data for the sgs1 mgt1 strain (AID 161);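 note: 0% = growth of cultures given vehicle only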; conditions: S. cerevisiae sgs1 mgt1 strain, active compounds read high
Outline: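 Inhibition of yeast growth, normalised to vehicle-treated controls, is reported for a strain bearing genetic alterations in DNA damage repair.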

[17] = at 5.0 µM (retest, dose inferred, filed as 0.5)
[18] = at 50.0 µM (retest, dose inferred, filed as 5.0)

Measured: growth inhibition

CC1=C(CO)C2=C(C)C3(CC3)[C@@](C)(O)C(=O)C2=C1
inactive: [1]; at 1.2 µM 1% | [1]; at 3.7 µM 9% | [1]; at 11.0 µM 27% | [1]; at 33.0 µM 52% | [2]; at 1.2 µM 0% | [2]; at 3.7 µM -1% | [2]; at 11.0 µM -1% | [2]; at 33.0 µM 0% | [2]; at 100.0 µM -13% | [3]; at 1.2 µM -2% | [3]; at 3.7 µM 0% | [3]; at 11.0 µM 0% | [3]; at 33.0 µM 2% | [3]; at 100.0 µM 0% | [4]; at 1.2 µM -2% | [4]; at 3.7 µM -1% | [4]; at 11.0 µM -1% | [4]; at 33.0 µM -1% | [4]; at 100.0 µM 0% | [5]; at 1.2 µM 1% | [5]; at 3.7 µM 3% | [5]; at 11.0 µM 13% | [5]; at 33.0 µM 42% | [5]; at 50.0 µM 14% | [6]; at 1.2 µM 0% | [6]; at 3.7 µM -2% | [6]; at 11.0 µM 5% | [6]; at 33.0 µM 19% | [6]; at 100.0 µM 59% | [7]; at 1.2 µM -7% | [7]; at 3.7 µM -6% | [7]; at 11.0 µM -13% | [7]; at 33.0 µM -11% | [7]; at 100.0 µM -2% | [8]; at 50.0 µM 18.3% | [9]; at 1.2 µM -4% | [9]; at 3.7 µM -5% | [9]; at 11.0 µM -8% | [9]; at 33.0 µM -14% | [9]; at 50.0 µM -40.2% | [9]; at 100.0 µM -13% | [10]; at 1.2 µM -2% | [10]; at 3.7 µM 0% | [10]; at 11.0 µM -1% | [10]; at 33.0 µM -1% | [10]; at 100.0 µM 3% | [11]; at 1.2 µM -1% | [11]; at 3.7 µM 0% | [11]; at 11.0 µM 1% | [11]; at 33.0 µM 3% | [11]; at 100.0 µM 8% | [12]; at 1.2 µM 4% | [12]; at 3.7 µM 11% | [12]; at 11.0 µM 29% | [12]; at 33.0 µM 55% | [13]; at 50.0 µM 0.3% | [14]; at 1.2 µM 44%
active: [1]; at 100.0 µM 81% | [5]; at 100.0 µM 79% | [12]; at 100.0 µM 78% | [14]; at 3.7 µM 82% | [14]; at 11.0 µM 90% | [14]; at 33.0 µM 93% | [14]; at 100.0 µM 94%

CNC(=O)ON(C(C)=O)C(=O)NC
inactive: [1]; at 1.2 µM -27% | [1]; at 3.7 µM -14% | [1]; at 11.0 µM -22% | [1]; at 33.0 µM -38% | [1]; at 100.0 µM -24% | [2]; at 1.2 µM -60% | [2]; at 3.7 µM -52% | [2]; at 11.0 µM -58% | [2]; at 33.0 µM -65% | [2]; at 100.0 µM -60% | [3]; at 1.2 µM -19% | [3]; at 3.7 µM -15% | [3]; at 11.0 µM -15% | [3]; at 33.0 µM -6% | [3]; at 100.0 µM 42% | [4]; at 1.2 µM -9% | [4]; at 3.7 µM 0% | [4]; at 11.0 µM 0% | [4]; at 33.0 µM 8% | [4]; at 100.0 µM 12% | [5]; at 1.2 µM -17% | [5]; at 3.7 µM -40% | [5]; [17] 13% | [5]; at 11.0 µM -20% | [5]; at 33.0 µM -17% | [5]; [18] 26% | [5]; at 100.0 µM -4% | [15]; at 1.2 µM -9% | [15]; at 3.7 µM -4% | [15]; [17] 2% | [15]; at 11.0 µM 5% | [15]; at 33.0 µM 4% | [15]; [18] 31% | [15]; at 100.0 µM -9% | [6]; at 1.2 µM -47% | [6]; at 3.7 µM -35% | [6]; at 11.0 µM -48% | [6]; at 33.0 µM -47% | [6]; at 100.0 µM -47% | [16]; [17] 62% | [7]; at 1.2 µM -30% | [7]; at 3.7 µM 2% | [7]; at 11.0 µM 19% | [7]; at 33.0 µM 14% | [7]; at 100.0 µM 11% | [8]; [17] 35% | [9]; at 1.2 µM 3% | [9]; at 3.7 µM 4% | [9]; [17] 31% | [9]; at 11.0 µM 23% | [9]; at 33.0 µM 35% | [9]; at 50.0 µM 52% | [9]; at 100.0 µM 60% | [11]; at 1.2 µM -43% | [11]; at 3.7 µM -27% | [11]; at 11.0 µM -11% | [11]; at 33.0 µM 4% | [11]; at 100.0 µM -9% | [12]; at 1.2 µM -26% | [12]; at 3.7 µM -49% | [12]; at 11.0 µM -13% | [12]; at 33.0 µM -15% | [12]; at 100.0 µM -19% | [13]; [17] 12% | [13]; [18] 22% | [14]; at 1.2 µM -6% | [14]; at 3.7 µM -24% | [14]; at 11.0 µM -21% | [14]; at 33.0 µM 0% | [14]; at 100.0 µM 24%
active: [16]; [18] 100% | [16]; at 50.0 µM 87.7% | [8]; [18] 99% | [8]; at 50.0 µM 86.2% | [9]; [18] 100%
